# An excerpt weighted towards active compounds, which were near 19% of everything screened.
# DT40 TDP1 CPT – DT40-hTDP1 cell growth loss with CPT. chicken DT40 Tdp1-/-;hTDP1 cells + 20 nM CPT, ATP luminescence, 48 h. Potency, µM (series often up to 46.2 µM), without a hit: at the highest dose activity change, negative = growth inhibition, actives largely listed as inhibitors. 420,000 compounds, 12% hits. AID 686979; also: potency is read from the fitted curve at half-maximal effect; % is scaled to controls: 0 for no effect and ±100 for the full control effect; nearly all actives have a fitted effect of over 55% in size
#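 Chicken DT40 Tdp1-/- cells stably complemented with human TDP1 were seeded at 400 cells/well in medium containing 20 nM camptothecin, exposed to pin-transferred compounds, and grown at 37 °C for at least 48 hr. Viability was read as ATP luminescence.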
# TGFb SMAD3 inh – blocks TGF-b signaling | HepG2 CAGA-GFP TGF-b/SMAD3 reporter, GFP fluorescence, 18 h; TGF-beta stimulated, 500 pg/mL final | Potency, µM (series often up to 46.1 µM), inactives show at the top dose activity, negative = inhibition, usual class: inhibitors | 410,000 compounds, 1.2% hits | AID 588855; also: potency is read from the fitted curve at half-maximal effect; % is scaled to controls: 0 for no effect and ±100 for the full control effect; nearly all actives have a fitted effect of over 65% in size
#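 HEPG2 CAGA-GFP, 1000 cells/well; 2 h settle, 37 C; cpd via pin tool; TGF-b 500 pg/mL final; 18 h, 37 C; GFP imaging ex488/em500-530; %Activity normalised to -TGF-b and +DMSO controls; CRC fit, curve class.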
# TDP1 block – blocks human tyrosyl-DNA phosphodiesterase 1; recombinant TDP1, AlphaScreen DNA substrate cleavage; Potency, µM (series often up to 130 µM), inactives show at the top dose activity change, negative = inhibition, actives largely listed as inhibitors; 350,000 compounds, 0.28% hits; also: potency is read from the fitted curve at half-maximal effect; % is scaled to controls: 0 for no effect and ±100 for the full control effect; nearly all actives have a fitted effect of over 40% in size
# Target sequence (Q9NUW8 whole entry, looked up): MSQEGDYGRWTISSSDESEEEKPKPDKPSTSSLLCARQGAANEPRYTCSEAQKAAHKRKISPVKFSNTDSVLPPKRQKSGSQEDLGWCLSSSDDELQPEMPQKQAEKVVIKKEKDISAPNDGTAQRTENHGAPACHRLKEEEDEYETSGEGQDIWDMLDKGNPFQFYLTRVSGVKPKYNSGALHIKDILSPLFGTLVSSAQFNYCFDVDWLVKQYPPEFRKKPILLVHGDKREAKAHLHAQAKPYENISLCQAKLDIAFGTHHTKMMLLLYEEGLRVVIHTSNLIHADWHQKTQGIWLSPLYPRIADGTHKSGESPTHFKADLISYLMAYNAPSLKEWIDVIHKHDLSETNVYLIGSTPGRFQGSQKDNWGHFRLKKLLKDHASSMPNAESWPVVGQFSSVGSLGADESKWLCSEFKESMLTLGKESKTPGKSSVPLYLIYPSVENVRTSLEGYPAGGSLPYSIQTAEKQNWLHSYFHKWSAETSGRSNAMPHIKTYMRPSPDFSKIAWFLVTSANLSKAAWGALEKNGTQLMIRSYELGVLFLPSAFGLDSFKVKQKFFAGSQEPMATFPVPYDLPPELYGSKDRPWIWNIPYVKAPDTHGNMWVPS
#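 Steps: enzyme plus compound, 15 min RT; add biotin/phosphotyrosine-FITC oligonucleotide (15 nM final), react 5 min; add donor/acceptor beads (10 ug/ml final), 10 min; read AlphaScreen. Tdp1 at 1 nM final.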
# TDP1 cell noCPT – qHTS for Inhibitors of human tyrosyl-DNA phosphodiesterase 1 (TDP1): qHTS in cells in absence of CPT. AID 686978, 2013. Potency, µM (doses to about 46.2 µM), for the others: at the highest dose activity change, negative = growth inhibition, hits mostly inhibitors. 420,000 compounds, 15% hits. DT40 Tdp1-/- hTDP1 cells, no CPT, ATP luminescence, 48 h; also: potency is read from the fitted curve at half-maximal effect; % is scaled to controls: 0 for no effect and ±100 for the full control effect; nearly all actives have a fitted effect of over 55% in size
#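 No-CPT arm: Tdp1-/-;hTDP1 DT40 cells (400/well) plus compounds, incubated ≥48 hr at 37 °C. Readout CellTiter-Glo luminescence.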
# HepG2 viability – kills HepG2 cells in TGF-b inhibitor counter-screen. HepG2 CAGA-GFP viability, ATP luminescence, 18 h. Potency, µM (doses to about 46.1 µM), for inactives: at the top dose activity change, negative = cytotoxicity, actives largely listed as cytotoxic. 410,000 compounds, 0.76% hits. AID 588856; also: potency is read from the fitted curve at half-maximal effect
#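 CellTiter-Glo luminescence gave cytotoxicity after 18 hours at 37 degrees C. The cells were HepG2 CAGA-GFP in 1% FBS DMEM, stimulated with 500 pg/mL TGF-beta after compound addition. %Activity was normalised to no-cell wells (complete cell-killing) and DMSO (no toxicity), and curves were fitted and classified.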
# IL-1B inflam inh – inhibitors of inflammasome signaling (IL-1 beta secretion); activity change, % at 57.5 µM; THP-1 LPS/ATP IL-1B secretion, AlphaLISA, 16 h; active compounds read low; 360,000 compounds, 4.7% hits; in the data active = activity change below about -50%; inconclusive = mostly about -30% to -49%; also: % is scaled to controls: 0 for no effect and ±100 for the full control effect
#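 Secreted IL-1B measured by AlphaLISA bead assay after 16 h compound exposure of THP-1 cells; compounds (final up to 57.5 uM) added 1 h before LPS (250 ng/mL) and ATP (1.25 mM) stimulation; lower signal means less secretion.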
# The depositor's hits bear a star; ? = inconclusive; / = not tested or not shown; ! = a repeat was not active; [ ] = dose if it differs, or a comment. Unless noted, calls follow the shape of the dose curve; as a rule, active = well fitted curve in the direction sought with a large enough effect; inconclusive = small, poorly fitted or top-dose-only effect, or another doubt; inactive = no such curve, though single readings can be large; an effect the other way counts as inactive or inconclusive.
SMILES,DT40 TDP1 CPT,TGFb SMAD3 inh,TDP1 block,TDP1 cell noCPT,HepG2 viability,IL-1B inflam inh
Cc1c(OCc2ccccc2)cccc1OCc1ccccc1,-2%,-20%,-7%[21 µM],-5%,-2%,6
O=c1cc(-c2ccc(F)cc2F)[nH]c2ccccc12,/,/,7%[234 µM],/,/,/
Cc1ccc(NC(=O)C2(C)CCN2C(=O)Cc2ccc(C(C)C)cc2)cc1 (stereo not given),?,-21%,/,23µM*,2%,32
CC(=O)Nc1ccn(C2CC3OCC(NC(=O)C(NC(=O)OC(C)(C)C)C(C)OCc4ccccc4)C3O2)c(=O)n1 (stereo not given),/,-11%,4%,/,2%,/
Cn1nnnc1SCC1=C(C(=O)O)N2C(=O)[C@@H](NC(=O)[C@H](OC=O)c3ccccc3)[C@H]2SC1,-4%,/,/,-9%,/,/
CCOc1ccc2oc(=O)cc(CN3CCN(C(=O)c4ccc(Cl)cc4)CC3)c2c1,?,?,2%,21µM*,-25%,/
COc1cccc(CNC(=O)c2cc3c(=O)oc4ccc(C)cc4c3s2)c1,?,-10%,6%,21µM*,7%,/
CC(C)N1CCC1(C)C(=O)Nc1nccc2cccnc12 (stereo not given),4.1µM*,-2%,/,5.2µM*,-25%,0
O=[N+]([O-])c1cc(-c2nc(-c3ccncc3)no2)ccc1Cl,10µM*,-6%,0%,?,-41%,-118*
COc1ccc2nc(N/C(N)=N/C(=S)Nc3ccccc3)nc(C)c2c1,26µM*,-26%,5%,8.2µM*,-11%,-87*
Cc1cc(=O)[nH]c(NN=C2CCCCC2C)n1 (stereo not given),?,6%,/,18µM*,-76%,-1
Cc1cc(/C=C(\C#N)C(=O)Nc2ccccc2)c(C)n1-c1ccc2c(c1)OCO2,?,-1%,3%,16µM*,0%,?
CCOC(=O)C1CCCN(S(=O)(=O)c2ccccc2)C1 (stereo not given),3%,-1%,-2%,-6%,2%,-11
NC1=NC(=Nc2ccc(S(=O)(=O)N3CCOCC3)cc2)c2ccccc21,?,-15%,5%,-77%,4%,-51*
O=C(Cn1ccn(-c2ccc(F)cc2)c(=O)c1=O)Nc1ccccc1C(F)(F)F,18%,-9%,-4%,7%,-3%,/
CCOC(=O)C1(CC2CC2)CCN(Cc2cn[nH]c2-c2cccc(F)c2)CC1,?,?,/,18µM*,-39%,-8
Cc1ccc(C2C(C#N)=C(N)Oc3n[nH]c(-c4cccnc4)c32)o1 (stereo not given),-20%,-13%,5%,-2%,-3%,6
CC(=O)c1sc(C(C)(C)C)cc1NC(=O)c1ccccc1C(=O)O,0%,0%,2%,-13%,-5%,/
O=C1OCCN1/N=C/c1ccc([N+](=O)[O-])o1,13µM*,-27%,7%,15µM*,-9%,22
COc1ccc(-c2cnc3c(NC=O)cc(-c4ccccc4OC)cn23)cc1OC,0.029µM*,?,/,0.0073µM*,-28%,32
Cc1ccc(NC(=O)CN(C)C(=O)c2sc3cc(Cl)ccc3c2Cl)cc1,-16%,9%,/,-20%,0%,5
Cc1nc(SCC(=O)N2CCCCCC2)c2c(=O)n(C)c(=O)n(CC(C)C)c2n1,?,16µM*,/,13µM*,-48%,-29
CCN(C(=O)C1CCCN(c2ncnc3c2nc2n3CCCCC2)C1)c1cccc(Cl)c1 (stereo not given),21µM*,?,4%,10µM*,-48%,-2
COc1ccc(Cl)cc1NC(=O)CSc1cn(CC(=O)N2CCCC2)c2ccccc12,12µM*,-10%,5%,3.3µM*,-12%,/
CCCCNc1c(-c2ccccn2)nc2nc(C)cc(C)n12,?,/,/,?,/,57
SMILES,DT40 TDP1 CPT,TGFb SMAD3 inh,TDP1 block,TDP1 cell noCPT,HepG2 viability,IL-1B inflam inh
COc1ccc(Cl)cc1NC(=O)Cn1nnc(C(=O)NCc2cccs2)c1N,4.6µM*,-21%,-2%,1.2µM*,-23%,/
COC(F)(F)C(Cl)Cl,1%,/,/,-4%,/,/
Cc1c(C(C)CCCO)oc(=O)c2c1Oc1c(C)c(C(C)C[C@H](C)O)oc(=O)c1C2 (stereo not given in full),?,-7%,0%,?,-26%,5
COc1ccc(Cl)cc1NC(=O)NCc1ccc2c(c1)OCO2,-2%,-15%,1%,2%,-11%,8
O=C(Nc1cccc2ccccc12)c1ccc(OC(=S)N2CCOCC2)cc1,23µM*,?,7%,23µM*,9%,7
CC1(C)CC2CC(C)(CN2S(=O)(=O)c2ccc(N)cc2)C1 (stereo not given),?,-10%,2%,?,-19%,-15
CCN(C(=O)Cc1c(C(=O)O)c(C)cn1C)c1cccc(Cl)c1,-22%,24%,0%,-17%,1%,/
COc1ccc(CN2CCOc3ccc(CN4CCC(Oc5cccnc5)CC4)cc3C2)cc1,21µM*,/,/,-29%,/,/
Cc1cccc(C(=O)OCC(=O)N(C)C(c2ccccc2)c2ccccc2)c1[N+](=O)[O-],12µM*,10%,4%,7.3µM*,4%,21
OCCC1CN(Cc2cnc(-c3ccccc3)s2)CCN1C1CCCC1 (stereo not given),7%,-16%,6%,-4%,-4%,-81*
COc1ccc(C)cc1-n1cnnn1,0%,2%,0%,-3%,-7%,-27
Cc1ccc(C(=O)N2CCN(c3ccc(C(F)(F)F)cn3)CC2)o1,?,-6%,5%,?,-23%,-2
COc1ccc(CNC(=O)[C@@H]2CC=C[C@@H]3CCN(Cc4ccc(OC)c(OC)c4)C(=O)[C@@H]32)cc1,-15%,3%,/,-13%,-41%,/
O=C(Cn1ccc(=O)[nH]c1=O)c1ccc([N+](=O)[O-])o1,5.2µM*,?,/,2.1µM*,-37%,?

# Compound activity: PubChem BioAssay, National Center for Advancing Translational Sciences (NCATS)
